Screening data: PubChem BioAssay, several laboratories
CHT inh – human CHT choline transport inhibition | Q9GZV3 | CHT-expressing cells, membrane potential dye, choline response; stronger effect = lower value | B-score at 10 µM | 310,000 tested, 0.86% active;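 active = B-score over 3 SD under the library average, and starting fluorescence ratio not unusually high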;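 also: choline stimulus applied at its EC90 after an EC20 pre-addition; B-score computed on integrated fluorescence ratio after choline addition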
Target sequence (Q9GZV3 whole entry, looked up): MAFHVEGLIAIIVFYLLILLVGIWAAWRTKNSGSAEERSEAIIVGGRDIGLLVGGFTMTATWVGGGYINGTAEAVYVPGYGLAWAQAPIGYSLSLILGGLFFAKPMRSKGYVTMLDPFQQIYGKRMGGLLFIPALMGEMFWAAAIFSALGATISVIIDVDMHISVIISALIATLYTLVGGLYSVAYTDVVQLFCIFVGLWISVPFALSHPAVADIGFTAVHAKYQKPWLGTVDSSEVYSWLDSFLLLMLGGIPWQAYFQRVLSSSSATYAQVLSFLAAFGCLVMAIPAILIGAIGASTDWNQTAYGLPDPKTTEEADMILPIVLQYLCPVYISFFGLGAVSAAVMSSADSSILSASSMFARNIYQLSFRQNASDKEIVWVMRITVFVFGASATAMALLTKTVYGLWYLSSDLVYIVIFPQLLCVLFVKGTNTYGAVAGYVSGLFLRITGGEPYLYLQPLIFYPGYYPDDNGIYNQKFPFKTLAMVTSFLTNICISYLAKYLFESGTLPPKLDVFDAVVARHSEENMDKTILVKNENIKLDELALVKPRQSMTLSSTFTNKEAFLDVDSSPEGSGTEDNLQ
SUMO Mot1 rescue – inhibitors of SUMOylation pathway: yeast Mot1-301 growth rescue; 320,000 tested, 1% active; growth rescue, % at 18.8 µM; AID 2716; S. cerevisiae Mot1-301 growth rescue, ATP luminescence, 38.5C; percent above DMSO median, 100 means doubled;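 active = every valid replicate shows activation above 250% relative to neutral control wells; inactive = the rest, any valid replicate at or below 250%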;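 also: OY570 slx delta 5 strain wells were the positive control but not used for scaling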
MEKK2 mut-MEK5 – signal of MEK5 binding to mutant human MEKK2 PB1 domain. bead flow cytometry, Alexa488-MEK5 binding to MEKK2 mutant. 290,000 tested, 0.35% active. percent response, % at 10 µM; in the data active = percent response above about 24%, passing the limit was not always enough
MEKK3 PB1 HTS – modulators (inhibitors or enhancers) of MEK5 binding to human MEKK3 PB1 domain. Q99759. 290,000 tested, 1.4% active. binding response (% of control), % at 10 µM. bead-based flow cytometry, Alexa488-MEK5 binding to MEKK3; actives lie on both sides; 0 = blocked by unlabeled MEK5, 100 = vehicle. AID 1529;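 active = binding response more than 3 SD above or below the average of its plate-row segment, actives on both sides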;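 also: Alexa488 bead fluorescence after subtracting the streptavidin-only scavenger bead signal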
CHT allo act – allosteric activators of human choline transporter CHT | Q9GZV3 | CHT-expressing cells, membrane potential dye, choline EC20; stronger effect = higher value; LV-AA mutant CHT in HEK293 cells | B-score at 10 µM | 310,000 tested, 0.49% active | AID 488977;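 active = initial fluorescence not abnormally high and integrated response B-score, plate-corrected, over 3 SD above library mean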
MEKK2wt PB1 HTS – raises or lowers MEK5 binding to wildtype human MEKK2 PB1 domain; Q9Y2U5; bead flow cytometry, Alexa488-MEK5 binding to MEKK2 WT; actives lie on both sides; binding response (% of control), % at 10 µM; 290,000 tested, 1.1% active; AID 1531; in the data active = binding response below about 67% or above about 130%
Mot1 SUMO dose – yeast SUMO pathway inhibition in dose response; growth activity, percent, % at 42 µM; S. cerevisiae Mot1-301 galactose growth, ATP luminescence, 24 h; -100 = growth of slx-deleted rescue strain; 2,300 tested, under 10 active; shares compounds with SUMO Mot1 rescue;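 active = Signal drops as the depositor expects, and the fitted half-maximal dose is no more than ten times the top valid tested dose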;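 also: more negative values mean stronger growth rescue toward the control strain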
CHT block conf – human CHT inhibition, confirmatory screen; shares compounds with CHT inh; CHT-expressing cells, choline membrane potential dye; LV-to-AA substituted CHT, HEK293 cells; CHT activity remaining % of control (stronger effect = lower value), % at 10 µM; 2,400 tested, 70% active; AID 493221;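 active = choline transporter activity left, mean of duplicates at 10 µM, below buffer-only control mean minus 3 SD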;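 also: depolarization triggered by choline at its EC90 following an EC20 pre-addition; 0% = hemicholinium-3 full block and 100% = buffer-only control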
HEK293 MPD ctr – CHT inhibitor counter-screen hit in parental HEK293 cells; shares compounds with CHT inh; membrane potential dye, choline response; active = decrease or increase beyond buffer ±3SD; membrane potential ratio readout (active if shifted either direction beyond buffer ±3SD; no single direction) at 10 µM; 2,400 tested, 4% active; AID 493222;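 also: parental cells lack the transporter so any hit is non-specific; ratio is peak minus trough fluorescence over baseline after EC90 choline challenge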
Numbers without * were called inactive; i = inactive; · = no result given. Hits are enriched below; roughly 4.1% of the tested compounds scored in any of these assays.

SMILES	CHT inh	SUMO Mot1 rescue	MEKK2 mut-MEK5	MEKK3 PB1 HTS	CHT allo act	MEKK2wt PB1 HTS	CHT block conf	HEK293 MPD ctr	others
CC/C(=N\NC(N)=O)c1c(O)[nH]c(=O)[nH]c1=O	i	-9	7	98	i	99	·	·
Cc1nonc1OCCNc1ccc([N+](=O)[O-])c2cccnc12	i	0	-2	94	i	92	·	·
Cc1ccc(-c2nn(Cc3ccccc3)cc2C(=O)O)cc1	i	-5	-28	88	i	80	·	·
COC(=O)c1c(C)n(Cc2ccc3c(c2)OCO3)c2ccc(O)cc12	i	696*	4	104	i	102	·	·	Mot1 SUMO dose=0
CC(=O)O[C@@H]1/C=C/[C@](C)(O)C[C@@H](C)C/C=C/[C@H]2[C@@H]3O[C@]3(C)[C@@H](C)[C@H]3[C@H](Cc4ccccc4)NC(=O)[C@@]312	-5.1*	165	1	100	i	99	71%*	i
COC(=O)[C@@H]1[C@@H](C(=O)OC)C2(c3ccccc3-c3ccccc32)N(c2ccc(Cl)cc2)N1C#N	i	427*	1	85	i	88	·	·	Mot1 SUMO dose=-1
CC(C)OCC(O)CN1CC2C[C@@H](C1)Cn1c2cccc1=O (stereo partly drawn)	i	68	12	106	i	111	·	·
C=C1C(O)[C@@H]2O[C@]3(CC[C@H](/C=C/C(C)[C@@H]4CC(C)=CC5(O[C@H](C[C@@](C)(O)C(=O)O)CCC5O)O4)O3)CC[C@H]2O[C@@H]1C(O)CC(C)[C@H]1OC2(CCCCO2)CCC1C (stereo partly drawn)	·	888*	·	·	·	·	·	·	Mot1 SUMO dose=-2
COc1ccccc1Oc1c(C)oc2cc(OC(=O)N(C)C)ccc2c1=O	i	-8	9	103	i	109	·	·
COC(=O)C1=C(c2ccc(OC(F)(F)F)cc2)C[C@@H]2CC[C@H]1N2C(=O)N1CCCC1	·	-18	·	·	·	·	·	·
O=Cc1c(C(=O)O)n(Cc2ccc(Cl)cc2)c2ccccc12	i	-6	-1	113	i	95	·	·
CCN(CC)C(=O)c1ccc(NC(=S)NC(=O)CCc2ccccc2)cc1	i	-3	0	101	i	98	·	·
CN(C)C1(c2nnnn2CCOC(=O)Nc2ccc(Cl)cc2)CCCCC1	i	-7	3	100	i	98	·	·
CCOc1c(P(=S)(N(C)C)N(C)C)c(C)nn1-c1ccccc1	i	891*	3	103	i	102	·	·	Mot1 SUMO dose=0
CCC(=NCCc1ccccc1)c1c(O)n(C)c(=O)n(C)c1=O	-5.6*	4	-13	89	i	94	53%*	i
C(#CCN1CCOCC1)COCC#Cc1ccccc1	i	5	3	101	i	104	·	·
C[N+](C)(C)CC(=O)Nc1ccc(Cl)cc1C(=O)c1ccccc1	i	415*	8	102	i	107	·	·	Mot1 SUMO dose=0
Cc1[nH]n(-c2ccccc2)c(=O)c1C(c1ccc([N+](=O)[O-])cc1)c1c(C)[nH]n(-c2ccccc2)c1=O	-6.2*	-22	11	99	i	116	36%*	i
CCCC1(CCC)C(=O)NC(=Nc2ccc(C)cc2)NC1=O	i	-1	-1	104	i	95	·	·
CCOC(C(=O)OCCCN(CC)CC)(c1ccccc1)c1ccccc1	i	510*	5	97	i	103	·	·	Mot1 SUMO dose=-1
COc1ccc(Oc2c(C)oc3cc(OC(=O)N(C)C)ccc3c2=O)cc1	i	524*	2	101	i	102	·	·	Mot1 SUMO dose=-1
CN(C)CCCNCC(=O)Nc1ccc(Cl)cc1C(=O)c1ccccc1	i	5	-2	87	i	98	·	·
Cc1ccc(-c2cc(-c3ccc(C)cc3)[n+](-c3ccccc3)c(-c3ccc(C)cc3)c2)cc1	-5.5*	172	·	·	i	·	66%*	3.5*
COP(=O)(OC)C1(O)C(=O)Nc2ccc(Br)cc21 (stereo not drawn)	i	-7	-1	97	i	100	·	·
CC(=O)O[C@@H]1/C=C/[C@](C)(O)C[C@@H](C)C/C=C/[C@H]2[C@H](O)[C@@](C)(O)[C@@H](C)[C@H]3[C@H](Cc4ccccc4)NC(=O)[C@@]312	i	4	1	102	i	101	·	·
SMILES	CHT inh	SUMO Mot1 rescue	MEKK2 mut-MEK5	MEKK3 PB1 HTS	CHT allo act	MEKK2wt PB1 HTS	CHT block conf	HEK293 MPD ctr	others
CN(C)S(=O)(=O)c1cccc(C(=O)N2CCC(C(=O)O)(c3ccccc3)CC2)c1	i	-20	-3	102	i	99	·	·
CC(C)(C)NCC(O)c1cc(Cl)c(N)c(Cl)c1 (stereo not drawn)	-5.1*	117	1	85	i	100	37%*	i
CC(C)C/C(=N/O)c1c[nH]c2ccccc12	i	572*	21	103	i	114	·	·	Mot1 SUMO dose=1
Cc1cc(/C=C2\C(=O)NC(=O)N(c3ccccc3F)C2=O)c(C)n1-c1cc(C(=O)O)cc(C(=O)O)c1	i	737*	-6	93	i	97	·	·	Mot1 SUMO dose=0
CC(C)(C)n1cc(C(=O)c2ccccc2OCCCF)cn1	i	-8	4	100	i	104	·	·
CNCCc1c[nH]c2ccccc12	i	24	3	111	i	106	·	·
CC(C(=O)c1c[nH]c2ccccc12)N1CCOCC1 (stereo not drawn)	i	-6	-8	99	i	98	·	·
CCCCCCN1CCN(c2ccc(Cl)cc2)CC1	i	183	-9	81	i	89	·	·
CCOC(=O)C1(c2ccccc2)CCN(CCC(=O)Nc2ccccc2OC)CC1	i	378*	5	100	i	105	·	·	Mot1 SUMO dose=1
CCOc1ccc(-n2c(O)c(C=NCCN(CC)CC)c(=O)[nH]c2=O)cc1	-6.3*	90	-7	84	i	80	i	i
CC(=O)O[C@@]12CO[C@@H]1C[C@@H](O)[C@@]1(C)C(=O)[C@H](O)C3=C(C)[C@@H](OC(=O)[C@H](O)[C@@H](NC(=O)c4ccccc4)c4ccccc4)C[C@@](O)([C@@H](OC(=O)c4ccccc4)C12)C3(C)C (stereo partly drawn)	-5.3*	-9	2	99	i	95	63%*	i
